Measured values published in PubChem BioAssay (NCATS).
Unmarked numbers belong to inactive results. Inconclusive results are not listed. A call without a number means that no potency is given here. Calls of active or inactive are those of the source. The call rests on the fitted dose curve; in most records, active means well fitted curve in the direction sought with a large enough effect; inconclusive means small, poorly fitted or top-dose-only effect, or another doubt; inactive means no such curve, though single readings can be large; an effect the other way counts as inactive or inconclusive. Where a SMILES comes first, the peptide text is derived from it.

Experiments:
[1] = Primary fluorescence-based thiol-reactive (MSTI) qHTS assay for identification of artifact compounds. (AID 1845221); further: nearly all actives have a fitted effect of over 65% in size; further: potency means the concentration at half of the fitted maximal effect;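 on activity change, negative = thiol reactive: series mostly up to about 54 µM; thiol-reactive compounds lower the probe fluorescence signal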
How it was run: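 One-hour, room-temperature, dark incubation of compound with 4 uM MSTI in PBS (pH 7.4, 2% DMSO) precedes a fluorescence read at 525 nm excitation, 598 nm emission; Hill-equation fitting yields concentration-response values.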

[2] = test system: Nanoluciferase (engineered Oplophorus gracilirostris luciferase); assay: Primary Nanoluciferase (NLuc) qHTS assay for identification of artifact compounds. (AID 1845222);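 further: NLuc secreted into diluted conditioned medium of S16 cells; series mostly up to about 54 µM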
How it was run: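 S16 cell supernatant NLuc, 1:55; cpds qHTS; 15 min RT dark; Nano-Glo substrate 1:100, 5 min; luminescence; Hill fit of % inhibition.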

Compound	Potency [1]	Potency [2]	activity change, negative = thiol reactive [1]	activity, negative = inhibition [2]
O=C(/C=C/N1C[C@@H]2C[C@@H]1CN2c1ccccn1)c1ccccc1O	inactive	inactive		
C[C@@H]1CC[C@]2(C(=O)O[C@@H]3O[C@H](CO[C@@H]4O[C@H](CO)[C@@H](O)[C@H](O)[C@H]4O)[C@@H](O)[C@H](O)[C@H]3O)CC[C@]3(C)C(=CCC4[C@@]5(C)CC[C@H](O)[C@](C)(C(=O)O)C5CC[C@]43C)[C@@H]2[C@]1(C)O (stereo partly specified)			22.8% [at 11.5 µM]	2.17% [at 11.6 µM]
CC(=O)NC(Cc1c[nH]c2ccccc(=O)c12)C(=O)O (stereo unspecified)	5.32 µM (active)	inactive		
CCc1nnc(NS(=O)(=O)c2ccc(NC(=S)NC(=O)/C=C/c3ccc(F)cc3)cc2)s1	inactive	inactive		
Cc1ccc([C@@H]2CC=C(C(=O)O)[C@H](c3ccc(C(C)(C)C)cc3)N2S(=O)(=O)c2ccc(C)cc2)cc1	inactive	inactive		
CC(C)=CCC[C@](C)(O[C@@H]1O[C@H](CO[C@@H]2O[C@@H](CO)[C@H](O)[C@H]2O)[C@@H](O)[C@H](O)[C@H]1O)[C@H]1CC[C@]2(C)[C@@H]1[C@H](O)C[C@@H]1[C@@]3(C)CC[C@H](O[C@@H]4O[C@H](CO)[C@@H](O)[C@H](O)[C@H]4O[C@@H]4O[C@H](CO)[C@@H](O)[C@H](O)[C@H]4O)C(C)(C)[C@@H]3CC[C@]12C	inactive	inactive		
C/C=C1/CC2C(=O)Nc3cc(O)c(OC)cc3C(=O)N2C1 (stereo unspecified)	13.1 µM (active)	inactive		
CCOC(=O)C(CCc1ccccc1)NC(C)C(=O)N1Cc2ccccc2CC1C(=O)O (stereo unspecified)	inactive	inactive		
C=C1C(=O)OC[C@H]2C(C(=O)O)=CC3CC(C)(C)C[C@@]132 (stereo partly specified)	21.2 µM (active)	inactive		
O=C(O)C(Cc1ccccc1)NC(=O)C1CCCN1 (stereo not drawn) (H-Pro-Phe-OH; configuration not given here)	inactive	inactive		
O=C(O)CC/C=C\C[C@H]1CO[C@@H](c2ccccc2Cl)O[C@H]1c1ccccc1O	inactive	inactive		
COc1cccc(OC)c1-c1cc(C(=O)N[C@@H](CC(C)C)C(=O)O)nn1-c1ccnc2cc(Cl)ccc12	inactive	inactive		
CC(O)C1CCC2C3CCC4CC(OC5OC(C(=O)O)C(O)C(O)C5O)CCC4(C)C3CCC12C (stereo unspecified)	inactive	inactive		
COc1c2ccoc2nc2c(OC)c(O[C@@H]3O[C@@H](C)[C@H](O)[C@@H](O[C@@H]4O[C@H](CO)[C@@H](O)[C@H](O)[C@H]4O)[C@H]3OC(C)=O)ccc12	inactive	inactive		
C[C@@H]1O[C@@H](O[C@@H]2\C=C/C=C\C=C/C=C\C[C@H](C)OC(=O)/C=C\[C@H]3O[C@@H]3C[C@H](O)C[C@]3(O)C[C@@H](O)[C@@H](C(=O)O)[C@H](C2)O3)[C@H](O)[C@H](N)[C@@H]1O	inactive	inactive		
C/C=C/C=C/[C@@H]1O[C@](O)([C@H](CC)C(=O)NC/C=C/C=C(\C)[C@@H](OC)[C@@H](C)[C@@H]2O[C@H](/C=C/C=C/C=C(\C)C(=O)c3c(O)ccn(C)c3=O)[C@H](O)[C@@H]2O)[C@H](O)[C@H](O)C1(C)C			94.3% [at 11.5 µM]	-0.199% [at 11.6 µM]
O=c1[nH]ccc2nc(-c3ccc(CN4CCC(c5nc(-c6ccccn6)n[nH]5)CC4)cc3)c(-c3ccccc3)cc12	inactive	inactive		
C[C@H]1CC[C@@]2(OC1)O[C@H]1CC3C4CC[C@H]5C[C@@H](O[C@@H]6O[C@H](CO)[C@H](O[C@@H]7O[C@H](CO)[C@@H](O)[C@H](O[C@@H]8OC[C@@H](O)[C@H](O)[C@H]8O)[C@H]7O[C@@H]7O[C@H](CO)[C@@H](O)[C@H](O)[C@H]7O)[C@H](O)[C@H]6O)[C@H](O)C[C@]5(C)C4=CC(=O)[C@]3(C)[C@H]1[C@@H]2C (stereo partly specified)			203% [at 11.5 µM]	0% [at 11.6 µM]
Cc1cc(OCCN2CCOCC2)nn1-c1ccc2ccccc2c1	inactive	inactive		
CC1(C)OC(=O)CC(O)C2(C)C1CC(=O)C1(C)C2C(O)CC2(C)C(c3ccoc3)OC(=O)C3OC321 (stereo unspecified)	inactive	inactive		
CC(=O)OC12CC(C)C(OC(=O)c3ccccc3)C1/C=C(/C)C(OC(=O)c1ccccc1)CC(=O)C(C)(C)/C=C/C(C)C2=O (stereo unspecified)	inactive	inactive		
CC(=O)O[C@@H]1C=C2[C@H](CC[C@@]3(C)[C@@]2(O)CC[C@H]2Cc4c([nH]c5ccccc45)[C@@]23C)O[C@@H]1C(C)(C)O	4.12 µM (active)	inactive		
CC(=O)O[C@@H]1C(O)C[C@@]2(C)C(CC[C@@H](C)C23Cc2c(O)cc4c(c2O3)CNC4=O)C1(C)C (stereo partly specified)	inactive	inactive		
Cc1ncc(NC(=O)c2ccc(CN3CCN(C)CC3)c(C(F)(F)F)c2)cc1Nc1nccc(-c2cccnc2)n1	inactive	inactive		
COc1cccc(CN(C(=O)CC(C)(C)C)C2CC(C(=O)N3CCNCC3)N(Cc3ccc4c(c3)OCO4)C2)c1 (stereo unspecified)	inactive	inactive		
COc1ccc2c(c1)C=C1Cn3c-2c(C2CCCCC2)c2ccc(cc23)C(=O)NS(=O)(=O)N(C)CCOCCN(C)C1=O	inactive	inactive		
C[C@@H]1O[C@@H](O[C@H]2[C@H](O[C@H]3[C@H](O[C@H]4CC[C@@]5(C)C(CC[C@]6(C)C5CC=C5[C@@H]7CC(C)(C)CC(=O)[C@]7(C)CC[C@]56C)[C@@]4(C)CO)O[C@H](C(=O)O)[C@@H](O)[C@@H]3O)O[C@H](CO)[C@H](O)[C@@H]2O)[C@H](O)[C@H](O)[C@H]1O (stereo partly specified)			40% [at 11.5 µM]	-0.78% [at 11.6 µM]
CCC(C)/C=C(C)/C=C/C(=O)C1CCC(O)C(C)(O)C1=O (stereo unspecified)	23.8 µM (active)	inactive		
